According to the supplement of paper PMC6555819:

tested on: RARb homodimer (NR concentration 270 nM); test: PBM binding z-score (relative to random genomic background probes); higher = stronger binding; sequences stand for … in GC…GCGATTGACAGCGTAGAATGAAGG
How it was run: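 Probes were double-stranded and carried 34-nt variable regions with direct-repeat seeds, single-nucleotide variants, half-site ablations and random human genomic background sequences, printed on custom Agilent 4×180K protein-binding microarrays. Arrays were incubated 1 h with ligand-free nuclear receptor dimers in PBS pH 7.4, 2% milk, 0.02% Triton X-100, 1 mM DTT, 0.2 mg/mL BSA and 0.4 mg/ml salmon testes DNA. Antibodies against each partner (one per run) detected binding, and scanned fluorescence was regression-normalized. Binding z-scores use the random background probes as reference.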

Row | Sequence | PBM binding z-score
1 | CCCGAAAGGTCGTGCTCAGGTGAGTATACCAAAC | 2.89
2 | ACTTACGGGTCAACGAGGTTGTAGCACGCGTATA | 3.03
3 | ATCTCCAGGTAAAAGTTCAGTGAATCCCGAGGAT | 2.54
4 | TGAATGAGGTTAAAGACCAGGGAACGTGGCGTCG | 0.539
5 | GCTAGCAGGCCATTTGGCTCACTCAATGACGGGC | -1.05
6 | TCATATCGGTAAATGCTAGGTGAAAGTCCGATCT | 0.513
7 | AATACAGGGTCATCGTAGGACAGAGTACGCACAG | 3.3
8 | CCTACTGGGCCATTCAGAGGTCATTCATCATATG | 4.11
9 | GTACCAAGGTGAATAGGTGGTTGATGAGTAGGCG | 0.863
10 | GCTCGGAGGACAAGTTCAGAGCTTTGTCCGTAGA | 1.38
11 | TGTCAAAGTTCAAAGGTAACGTAGGTATCCACAC | 4.01
12 | GATACAGTGTCAGCTAGAGGCCAGAGTATGGAAA | 1.01
13 | GATACAGGGTCTGCTAGAGGCCAGAGTATGGAAA | 0.393
14 | TTACCAAGGTGAGCTGAGGCCGTTGATCCAACTC | 0.505
15 | ACTATTAGTTGAGACGAGGGCAACCGATAGGTTG | 1.2
16 | TCTTGTAGATGAAGCAGGTTAAGAAAGCCTGAGT | -0.21
17 | AGTCAAAGTTCATGTAGGTAACGTAAGATATGCT | 3.73
